Measured values reported in PubChem BioAssay (Tox21).
Results filed as inconclusive are left out. Unmarked numbers belong to inactive results. The call rests on the fitted dose curve; in most records, active means well fitted cell-killing curve with a large enough effect in the repeat runs; inconclusive means weak or mixed curves; inactive means flat fitted curve, though single readings scatter.

Experiment: qHTS RealTime-Glo MT Cell Viability Assay in HepG2 cells - 8 hour (AID 1224873); further: nearly all actives have a fitted effect of over 55% in size
Conditions: RealTime-Glo luminescence; series mostly up to 76.8 µM; viability change, negative = cytotoxic: at the top concentration
From the text: National Center for Advancing Translational Sciences [NCATS]
NIH Chemical Genomics Center [NCGC]
U.S. Environmental Protection Agency [EPA]
National Institutes of Environmental Health Sciences [NIEHS]
National Toxicology Program [NTP]
U.S. Food and Drug Administration [FDA]
Measure of cell viability is critical in the cell-base assay. Analysis of cell viability is necessary for the characterization of cell responses to cytotoxic drugs and environmental stress. A RealTime-Glo MT Cell Viability Assay to monitor cell viability in real time of continues cell culture during 40 hours of compound treatment was used to screen Tox21 10K library compounds in HepG2 cells. The RealTime-Glo MT Cell Viability Assay is a nonlytic, homogeneous, bioluminescent method to measure cell viability in real time using a simple, plate-based method. The assay involves adding NanoLuc luciferase and a cell-permeant prosubstrate to cells in culture. Viable cells reduce the proprietary prosubstrate to generate a substrate for NanoLuc luciferase. This substrate diffuses from cells into the surrounding culture medium, where it is rapidly used by the NanoLuc Enzyme to produce a luminescent signal. The signal correlates with the number of viable cells, making the assay well suited for cytotoxicity studies.
Tox21 Assay Protocol Summary:
The mixture of HepG2 cell suspension and reagents were dispensed at 600cells/6 ul/well in 1536-well tissue culture treated black solid bottom plates using a Multidrop dispenser. After the assay plates were incubated at a 37 C/5% CO2 incubator for 5 hours, 23 nL of compounds dissolved in DMSO, positive and negative controls was transferred to the assay plate by a pintool work station. The plates were incubated at 37 C for 40 hours. The luminescence intensity were measured at 0h, 8h, 16h, 24h, 32h and 40h time points using ViewLux plate reader during compound treatment.
On the % scale 0 is the no-effect control and ±100 the full control effect.

Row | Compound | viability change, negative = cytotoxic
1 | C=CCOC(=O)CCC1CCCCC1 | 1.38%
2 | Brc1c2ccccc2c(Br)c2ccccc12 | 0.903% [at 6.97 µM]
3 | CCOC(=O)C(O)c1ccccc1 (stereo not given) | 8.73% [at 35.3 µM]
4 | CCCCC(=O)OCC(=O)[C@H]1[C@H](C)C[C@H]2[C@@H]3C[C@H](F)C4=CC(=O)C=C[C@]4(C)[C@@]3(F)[C@@H](O)C[C@@]21C | -8.9% [at 35.3 µM]
5 | Cc1c(N)cccc1[N+](=O)[O-] | -8.19%
6 | CCO[C@H](Cc1ccc(OCCc2ccc(OS(C)(=O)=O)cc2)cc1)C(=O)O | 14.1% [at 35.3 µM]
7 | CCCCCCCC#N | -0.354%
8 | Cc1cc(C(=O)O)ccc1[N+](=O)[O-] | 1.32%
9 | O=C(OCCCCCCOC(=O)c1ccccc1)c1ccccc1 | 1.14%
10 | CC1CCC(=O)C1=O (stereo not given) | 9.53%
11 | CC(=O)c1ccc2c(c1)N(CCCN1CCC(CCO)CC1)c1ccccc1S2 | -16.9% [at 35.3 µM]
12 | CCCCO | 1.31%
13 | CC(C)(O)c1ccc(CNC(=O)c2cccnc2Oc2ccc(F)cc2)cc1 | -0.171%
14 | CC(=O)c1cccc([N+](=O)[O-])c1 | 1.22%
15 | N=c1ccn2c(n1)O[C@H]1[C@H](O)[C@@H](CO)O[C@H]12 | 8.31%
16 | O=[N+]([O-])c1ccc2[nH]ncc2c1 | -0.45%
17 | Nc1ncn([C@H]2C[C@H](O)[C@@H](CO)O2)c(=O)n1 | 5.35% [at 35.3 µM]
18 | CCC(C)c1cc(C(C)(C)C)c(O)c(C(C)(C)C)c1 (stereo not given) | 0.111%
19 | CCC(CC)Nc1ccc(C)c(C)c1 | 1.06%
20 | O=C(O)CNCC(=O)O | 0.198% [at 6.97 µM]

Row | Compound | viability change, negative = cytotoxic
21 | COc1cc2nc(N3CCN(C(=O)C4COc5ccccc5O4)CC3)nc(N)c2cc1OC (stereo not given) | -13.4% [at 35.3 µM]
22 | C[N+]1(C)CCC(OC(=O)C(O)(c2ccccc2)C2CCCC2)C1 (stereo not given) | 7.5% [at 35.3 µM]
23 | C[C@@H]1C[C@H]2O[C@@]3(O[C@@H]2C(C)(C)O)[C@H](O)[C@@]2(C)[C@@H]4CC[C@H]5C(C)(C)[C@@H](O[C@@H]6OC[C@@H](O)[C@H](O)[C@H]6O)CC[C@@]56C[C@@]46CC[C@]2(C)[C@@H]13 | -8.42% [at 35.3 µM]
24 | CC(C)O.CC(C)O.CCOC(=O)/C=C(\C)O.CCOC(=O)/C=C(\C)O.[Ti] | 0.476%
25 | CN1C[C@H]2c3ccccc3Oc3ccc(Cl)cc3[C@@H]2C1 | -10.4% [at 35.3 µM]
26 | COc1cc(C(=O)OCCCN2CCCN(CCCOC(=O)c3cc(OC)c(OC)c(OC)c3)CC2)cc(OC)c1OC | -5.74% [at 35.3 µM]
27 | CCOC(=O)Cc1cccc2ccccc12 | 0.0686%
28 | CC(C)(COC(=O)c1ccccc1)COC(=O)c1ccccc1 | -8.95%
29 | COc1ccc(C(=O)N2CCN(CC(=O)N3CCOCC3)CC2)cc1 | 9.44% [at 35.3 µM]
30 | CCCCCCCCCCCC(=O)OC[C@@H](O)[C@H]1OC[C@H](OCCO)[C@H]1OCCO | 13.9%
31 | O=C(O)c1ccc(S(=O)(=O)O)cc1C(=O)O | -20.9%
32 | C=C(C)C(=O)OCC | 0.111%
33 | CC(=O)[O][Al] | -1.15%
34 | CCCCCCCCCCCCCCOS(=O)(=O)O | -4.73%
35 | C=CCOc1ccccc1OCC(O)CNC(C)C (stereo not given) | 0.521% [at 35.3 µM]
36 | Cc1cccc(C)c1NC(=O)CN(CC(=O)O)CC(=O)O | 6.94% [at 35.3 µM]
37 | O=C(O)C1(C(=O)O)CCC1.[NH2-].[NH2-].[Pt+2] | 4.57% [at 35.3 µM]
38 | O=C(O)c1ccco1 | 3.03%
39 | CC[N+]1(CC)CCC(=C(c2ccccc2)c2ccccc2)C1C (stereo not given) | -9.59% [at 35.3 µM]
40 | CC1=CC=C(C(C)C)CC1 | 1.36%
